Measured values from PubChem BioAssay.
Calls of active or inactive are those of the source.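 How the source made its calls, unless noted: active means primary screen hit whose calcium fluorescence ratio, in both repeats, exceeds the weak agonist control mean by 3 SD; inactive means the rest.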

System: TRPC4 (transient receptor potential cation channel C4 beta), mouse
Experiment: potentiation of DAMGO EC20 TRPC4 response – cell-based, second round, Fluo-4, HEK293 TRPC4beta/mu-opioid, 1 µM, confirmation (AID 2554;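 active means primary screen hit whose fluorescence ratio, in both repeats, exceeds the weak agonist control mean by 3 SD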)
Details: DAMGO EC20, Fluo-4 calcium flux, at 1 µM

outcome, inactive:
CCC(O)(c1ccc(OC)cc1)C(CN1CCOCC1)c1ccccc1 (stereo not given)
COc1ccc(Nc2cc(C)nc3ccc(OC)cc23)cc1
Cc1ccc(C(C)(C)C)cc1S(=O)(=O)Nc1nc2ccccc2nc1Cl
CN(C)C(CNC(=O)c1ccccc1OCc1ccc(Cl)cc1)c1ccco1 (stereo not given)
COc1ccc(-c2csc(NC(=O)Cc3cccc4ccccc34)c2C(=O)O)cc1
CC1CCN(C(C)C(=O)Nc2ccccc2-c2ccccc2)CC1 (stereo not given)
O=c1c2ccccc2nc(SCc2ccccc2)n1CC1CCCO1 (stereo not given)
CC(=O)Nc1cccc(C(=O)NCC2(N3CCCCC3)CCCCC2)c1
Cc1ccn2cc(CCNC(=O)c3ccc(Br)o3)nc2c1
CCOc1ccc2ccccc2c1CNCCc1ccc(S(N)(=O)=O)cc1
CCc1cccc(OCC(=O)Nc2ccc(C(=O)O)cc2NC(=O)COc2cccc(CC)c2)c1
COc1ccc(CN2CCN(C(=O)c3ccc(F)cc3)CC2)c(OC)c1
CCOc1ccc(Br)cc1/C=N/O
CCC1CCCCN1Cc1nc2c(c(=O)n(C)c(=O)n2C)n1Cc1ccccc1 (stereo not given)
O=C(c1ccc2c(c1)OCO2)C1CCCN(Cc2ccccc2OC(F)F)C1 (stereo not given)
O=C(Nc1ccccc1N1CCN(C(=O)c2ccccc2)CC1)c1ccc(Br)o1
Cc1ccc(C(=O)C2=C(O)C(=O)N(Cc3cccnc3)C2c2ccc(Cl)c(Cl)c2)o1 (stereo not given)
Cc1cccc(CCN(C(=O)c2snc(C(N)=O)c2N)C(C(=O)NCC2CCCO2)c2ccc(F)cc2)c1 (stereo not given)
Cc1ccc(NC(=O)c2cc(N3C(=O)C=CC3=O)ccc2N2CCOCC2)cc1
Fc1ccccc1Sc1ccccc1CNC1=NCCN1
CC(C)C(NC(=O)c1ccc(C(C)(C)C)cc1)C(=O)NCC(c1ccccc1)N(C)C (stereo not given)
COCCn1c(SCC(=O)c2ccccc2)nc2ccccc2c1=O
COc1ccc(SC[C@H](Cc2ccccc2)N2CCN(C)CCC2=O)cc1
O=C(CCCSc1nc2ccccc2[nH]1)NCc1ccccc1Cl
CCOC(=O)C1(Cc2ccccc2)CCN(CC2CC=CCC2)CC1 (stereo not given)
CCn1c(NCc2c[nH]c3ccccc23)nc2ccccc21
COc1ccc(C(CNC(=O)c2oc3ccc(F)cc3c2C)N2CCCCC2)cc1 (stereo not given)
CCC(=O)N1CCc2cc(S(=O)(=O)NCCN3CCCCC3CC)ccc21 (stereo not given)
Nc1cc(N2CCCCC2)c([N+](=O)[O-])cc1Cl
Cc1c(CCOC(=O)c2cccc([N+](=O)[O-])c2)sc[n+]1CC(=O)c1ccccc1
CCOc1cc(CNCCCN2CCOCC2)cc(Br)c1OCc1ccccc1Cl
Cc1ccc(Sc2ccc(CO)cc2[N+](=O)[O-])cc1
Cc1ccc(Cn2c(Cc3ccccc3)nc3ccccc32)cc1
CC1CCc2c(sc(/N=C/N(C)C)c2C#N)C1 (stereo not given)
COc1ccccc1N1CCN(CC(C)N(C(=O)C2CCCCC2)c2ccccn2)CC1 (stereo not given)
CCN(CC)c1ncnc2scc(C3COc4ccccc4O3)c12 (stereo not given)
COc1ccc(Sc2nc(-c3ccccc3)ncc2C(=O)O)cc1
Cc1cccc(CN2CCCC(C(=O)Nc3ccccc3Oc3cccnc3)C2)c1 (stereo not given)
Cn1nnnc1SCCNCc1ccccc1OCc1ccc(Cl)cc1
O=C(C[n+]1cccc(CNC(=O)c2ccc(OC(F)F)cc2)c1)Nc1ccc(SC(F)F)cc1

System: TRPC4 beta (transient receptor potential cation channel C4), mouse
Experiment: potentiation of DAMGO EC20 TRPC4 response – cell-based, Fluo-4, HEK293 TRPC4beta/mu-opioid, confirmation (AID 2555)
Details: DAMGO EC20, Fluo-4 calcium flux, at 10 µM

outcome, inactive:
CCC(O)(c1ccc(OC)cc1)C(CN1CCOCC1)c1ccccc1 (stereo not given)
COc1ccc(Nc2cc(C)nc3ccc(OC)cc23)cc1
Cc1ccc(C(C)(C)C)cc1S(=O)(=O)Nc1nc2ccccc2nc1Cl
CN(C)C(CNC(=O)c1ccccc1OCc1ccc(Cl)cc1)c1ccco1 (stereo not given)
COc1ccc(-c2csc(NC(=O)Cc3cccc4ccccc34)c2C(=O)O)cc1
CC1CCN(C(C)C(=O)Nc2ccccc2-c2ccccc2)CC1 (stereo not given)
O=c1c2ccccc2nc(SCc2ccccc2)n1CC1CCCO1 (stereo not given)
CC(=O)Nc1cccc(C(=O)NCC2(N3CCCCC3)CCCCC2)c1
Cc1ccn2cc(CCNC(=O)c3ccc(Br)o3)nc2c1
CCOc1ccc2ccccc2c1CNCCc1ccc(S(N)(=O)=O)cc1
CCc1cccc(OCC(=O)Nc2ccc(C(=O)O)cc2NC(=O)COc2cccc(CC)c2)c1
COc1ccc(CN2CCN(C(=O)c3ccc(F)cc3)CC2)c(OC)c1
CCOc1ccc(Br)cc1/C=N/O
CCC1CCCCN1Cc1nc2c(c(=O)n(C)c(=O)n2C)n1Cc1ccccc1 (stereo not given)
O=C(c1ccc2c(c1)OCO2)C1CCCN(Cc2ccccc2OC(F)F)C1 (stereo not given)
O=C(Nc1ccccc1N1CCN(C(=O)c2ccccc2)CC1)c1ccc(Br)o1
Cc1ccc(C(=O)C2=C(O)C(=O)N(Cc3cccnc3)C2c2ccc(Cl)c(Cl)c2)o1 (stereo not given)
Cc1cccc(CCN(C(=O)c2snc(C(N)=O)c2N)C(C(=O)NCC2CCCO2)c2ccc(F)cc2)c1 (stereo not given)
Cc1ccc(NC(=O)c2cc(N3C(=O)C=CC3=O)ccc2N2CCOCC2)cc1
Fc1ccccc1Sc1ccccc1CNC1=NCCN1
CC(C)C(NC(=O)c1ccc(C(C)(C)C)cc1)C(=O)NCC(c1ccccc1)N(C)C (stereo not given)
COCCn1c(SCC(=O)c2ccccc2)nc2ccccc2c1=O
COc1ccc(SC[C@H](Cc2ccccc2)N2CCN(C)CCC2=O)cc1
O=C(CCCSc1nc2ccccc2[nH]1)NCc1ccccc1Cl
CCOC(=O)C1(Cc2ccccc2)CCN(CC2CC=CCC2)CC1 (stereo not given)
CCn1c(NCc2c[nH]c3ccccc23)nc2ccccc21
COc1ccc(C(CNC(=O)c2oc3ccc(F)cc3c2C)N2CCCCC2)cc1 (stereo not given)
CCC(=O)N1CCc2cc(S(=O)(=O)NCCN3CCCCC3CC)ccc21 (stereo not given)
Nc1cc(N2CCCCC2)c([N+](=O)[O-])cc1Cl
Cc1c(CCOC(=O)c2cccc([N+](=O)[O-])c2)sc[n+]1CC(=O)c1ccccc1
CCOc1cc(CNCCCN2CCOCC2)cc(Br)c1OCc1ccccc1Cl
Cc1ccc(Sc2ccc(CO)cc2[N+](=O)[O-])cc1
Cc1ccc(Cn2c(Cc3ccccc3)nc3ccccc32)cc1
CC1CCc2c(sc(/N=C/N(C)C)c2C#N)C1 (stereo not given)
COc1ccccc1N1CCN(CC(C)N(C(=O)C2CCCCC2)c2ccccn2)CC1 (stereo not given)
CCN(CC)c1ncnc2scc(C3COc4ccccc4O3)c12 (stereo not given)
COc1ccc(Sc2nc(-c3ccccc3)ncc2C(=O)O)cc1
Cc1cccc(CN2CCCC(C(=O)Nc3ccccc3Oc3cccnc3)C2)c1 (stereo not given)
Cn1nnnc1SCCNCc1ccccc1OCc1ccc(Cl)cc1
O=C(C[n+]1cccc(CNC(=O)c2ccc(OC(F)F)cc2)c1)Nc1ccc(SC(F)F)cc1
